Compound activity as filed in PubChem BioAssay.
Most compounds without a hit are left out; they make up all but 10% or so of the library.
PNC inhibitor – perinucleolar compartment assembly inhibition; activity change (PNC), negative = inhibition, % at 10 µM; hit rate 3.1% among 140,000; PC3M PTB-GFP, PNC prevalence imaging, 16 h; active compounds read low; AID 2417;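 active means readout at or below -70, meaning at least 70% loss of cells showing the perinucleolar compartment, a nuclear body marking cancer cells; inconclusive means readout between -30 and a set limit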;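 further: plate controls were DMSO wells for no effect and camptothecin positive control wells for full effect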
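Compounds are pinned in duplicate onto adhered PC3M cells stably expressing GFP-tagged PTB and incubated 16 h at 37 C. Cells are then fixed, nuclei stained with Hoechst, and PNC-positive cells counted.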
Lamin A splicing – changes lamin A minigene splicing in HeLa cells; HeLa LMNA splicing GFP/RFP minigene ratio, 48 h; Potency, µM (doses to about 46.1 µM), inactives show top-dose ratio change, negative = inhibition, actives largely listed as inhibitors; hit rate 0.01% among 200,000; AID 1487; active means well fitted inhibition curve with a large enough effect in the signal ratio, with a control signal flat, not every such curve was filed as active; inconclusive means small, poorly fitted or top-dose-only effect, or effect the other way, or a change in a side signal; the % refers to the signal ratio; further: potency means the concentration at half of the fitted maximal effect
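Read-out is the ratio of GFP to DsRed2 object intensity, acquired by 488 nm laser-scanning cytometry on HeLa lamin A-EGFP minigene reporter cells. Compound incubation 48 hrs at 37 °C in Opti-MEM with 2% FBS; DMSO 0.5% final.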
ALDH1A1 inh – ALDH1A1 (human) enzyme inhibition | P00352 | Purified ALDH1A1, NADH fluorescence, propionaldehyde substrate | Potency, µM (doses to about 75.3 µM), for the others: at the top dose activity, negative = inhibition, hits mostly inhibitors | hit rate 7.3% among 220,000 | AID 1030;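 further: potency means the concentration at half of the fitted maximal effect; plate controls were no enzyme wells and a reference inhibitor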
HPGD block – HPGD (human) dehydrogenase inhibition | P15428 | purified HPGD, NADH fluorescence kinetic, PGE2 substrate | Potency, µM, inactives show at the top dose activity change, negative = inhibition, most hits filed as inhibitors | hit rate 4.3% among 150,000; further: potency means the concentration at half of the fitted maximal effect
Target sequence (P15428 whole entry, looked up): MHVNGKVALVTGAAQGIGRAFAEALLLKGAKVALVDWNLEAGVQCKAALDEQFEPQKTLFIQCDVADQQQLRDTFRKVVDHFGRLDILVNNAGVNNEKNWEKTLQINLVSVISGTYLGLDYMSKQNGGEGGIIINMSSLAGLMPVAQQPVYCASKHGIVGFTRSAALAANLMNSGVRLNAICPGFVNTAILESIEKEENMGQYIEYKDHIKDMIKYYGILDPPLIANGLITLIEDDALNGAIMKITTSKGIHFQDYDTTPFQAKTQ
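NADH formation kinetics: reaction with 30 uM PGE2 and 1 mM NAD+ (final), 20 nM enzyme, Tris-HCl pH 8 with Tween 20, after 15 min compound preincubation at room temperature. Fluorescence change, last versus first of five reads.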
KinaseGlo FLuc – counter-screen: inhibitors of Kinase-Glo firefly luciferase; Q27757; Kinase-Glo luciferase, ATP luminescence, 8 min; Potency, µM (titrated, usually from 38.3 µM), inactives show top-dose activity change, negative = inhibition, usual class: inhibitors; hit rate 0.28% among 200,000; AID 1379; active means well fitted inhibition curve with a large enough effect; inconclusive means small, poorly fitted or top-dose-only effect; further: potency means the concentration at half of the fitted maximal effect; nearly all actives have a fitted effect of over 60% in size
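Kinase-Glo luciferase light output from ATP and luciferin was measured with 10 uM ATP, within the enzyme's linear range. Buffer: 50 mM imidazole pH 7.2, 50 mM KCl, 7 mM MgCl2, 0.01% Tween 20, 0.05% BSA; luminescence read after 8 min at ambient temperature.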
IMPase inh – IMPase inhibition in cells; 120,000 tested, under 10 active; P97697; inhibition (IP1 accumulation), % at 46.1 µM; CHO-M1 cells, IP1 accumulation, HTRF TR-FRET ratio; active means well fitted curve in the direction sought with a large enough effect in the signal ratio, not every such curve was filed as active; inconclusive means small, poorly fitted or top-dose-only effect, or a change in a side signal; inactive means no such curve, though single readings can be large or run the other way; the % refers to the signal ratio;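 further: cells stimulated with carbachol in lithium chloride buffer; plate controls were DMSO basal wells for no effect and reference inhibitor wells for full effect; higher means more IMPase inhibition seen as more IP1 and lower FRET ratio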
Target sequence (P97697 whole entry, looked up): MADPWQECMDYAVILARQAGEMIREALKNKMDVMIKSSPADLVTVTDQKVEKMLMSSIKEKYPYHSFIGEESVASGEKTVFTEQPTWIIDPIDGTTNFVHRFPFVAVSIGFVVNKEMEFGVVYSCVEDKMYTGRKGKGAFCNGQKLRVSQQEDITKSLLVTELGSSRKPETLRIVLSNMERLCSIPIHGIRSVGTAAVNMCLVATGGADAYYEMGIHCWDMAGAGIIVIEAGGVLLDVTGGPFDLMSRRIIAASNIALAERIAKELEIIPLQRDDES
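Carbachol-driven Gq signalling in CHO-M1 cells (2000/well) generates IP1. Compounds that block IMPase raise IP1 and so reduce the FRET signal from Eu-anti-IP1 and d2-IP1 after a 10 min room-temperature lysis.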
* marks the source's active call; other numbers are inactive results; u = inconclusive; x = not tested or not shown; ! = repeats disagree; [ ] = dose if it differs, or a comment. Unless noted, the call rests on the fitted dose curve; in most records, active means well fitted inhibition curve with a large enough effect (not every such curve was filed as active); inconclusive means small, poorly fitted or top-dose-only effect, or another doubt; inactive means no such curve, though single readings can be large or run the other way. Unless noted, on the % scale 0 is the no-effect control and ±100 the full control effect.

SMILES | PNC inhibitor | Lamin A splicing | ALDH1A1 inh | HPGD block | KinaseGlo FLuc | IMPase inh
Cc1cc(=O)[nH]c(N=N/C(=N/Nc2ccc(O)cc2)c2ccccc2)n1 | -4.1 | -5.7% | 14.1µM* | 31.6µM* | 7.94µM* | 28.2
COc1cccc(Nc2ncc3nc(C)c(=O)n(CCC#N)c3n2)c1 | x | x | 1.9% | -4.9% | -1.3% | x
Cc1ccc(OCc2nnc(SCC(=O)Nc3cccc4ccccc34)n2-c2ccccc2)cc1 | -118.9* | u | 7.2% | -11.4% | 1.6% | 10.9
COc1ccc(C(=O)N[C@H](C(=O)Nc2ccc(OC)nc2)C(C)C)cc1 | -111.7* | 0.1% | 3.2% | -9.6% | -3.6% | 1.1
Cc1cc(NC(=O)c2cnn3c(C(F)F)cc(C4CC4)nc23)no1 | -23.1 | 0.3% | 5.01µM* | -15.2% | 4.4% | 7.2
COc1cc(C(=O)NC(=S)Nc2ccc(NC(=O)c3ccco3)cc2)cc(OC)c1OC | 59.3 | u | u | -12.7% | 0.0% | x
C=C(C)C1CC=C(C)/C(=N/NC(=O)c2ccc(NC(=O)c3cccc(C)c3)cc2)C1 (stereo not given) | 27.4 | 5.8% | -4.1% | -19.4% | -0.4% | 4.4
Cc1cccc(OCc2nnc(SCC(=O)Nc3ccc(C)cc3C)o2)c1 | x | x | x | x | x | 3.9
NNc1nc2cccnc2n(CCNc2ncc(C(F)(F)F)cc2Cl)c1=O | x | 19.6%[46 µM] | 1.58µM* | x | 1.2% | x
COc1cc(NC(=O)Cn2c(=O)nc(-c3ccccc3F)c3cc(Cl)ccc32)cc(OC)c1 | x | -6.0%[46 µM] | x | x | x | x
COc1cc2c(cc1OC)n(Cc1ccc([N+](=O)[O-])cc1)c(=O)n1nc(-c3ccccc3)nc21 | x | 17.7%[46 µM] | x | x | x | x
CCOC(=O)c1noc2ncnc(Nc3cccc(OC)c3)c12 | x | -6.2%[46 µM] | x | x | x | x
CCOc1ccc2nc(/N=C/c3c(C)[nH]n(-c4ccccc4)c3=O)sc2c1 | -6.9 | -9.7% | u | -25.6% | u | x
C=CCn1c(SCC(=O)Nc2cccc3ccccc23)nnc1-c1cnccn1 | 26.8 | 2.2% | 5.3% | -13.9% | -1.0% | 2.5
C#CCn1cnc2c(cnn2-c2ccc(C)c(C)c2)c1=O | -9.0 | -4.6% | 14.1µM* | -16.2% | -2.5% | 3.1
COc1ccc(S(=O)(=O)N(C)CC(=O)Nc2ccccc2OC)cc1C | u | -8.2% | -2.0% | -2.4% | -1.5% | 4.9
COc1ccc(C)cc1NC(=O)C(c1ccccc1)N1CCNC(=O)C1 (stereo not given) | x | -17.4%[46 µM] | 17.8µM* | x | 6.8% | x
CCN(CC)c1nc2c(s1)C(=O)CC(C)(C)C2 | 24.0 | 15.3% | 12.6µM* | -13.4% | 0.1% | 1.2
CCCCC(CC)C(=O)N1CCN(C(=O)c2ccco2)CC1 (stereo not given) | x | -15.6%[46 µM] | 25.1µM* | x | 0.6% | x
COC(=O)CN1C(=O)C(O)(CC(=O)c2cccc(Br)c2)c2ccccc21 (stereo not given) | -7.2 | -6.0% | 0.562µM* | -3.6% | 18.4% | -8.2
C=CCn1c(N)c(C(=O)NCC2CCCO2)sc1=S (stereo not given) | -25.0 | 6.1% | 4.1% | -7.2% | -0.3% | -8.2
COc1cc2c(cc1OC)C(c1c[nH]c3ccccc13)NCC2 (stereo not given) | x | x | 1.6% | -3.6% | 1.5% | x
Cc1ccc(C(=O)OCc2nnc(-c3ccccc3)o2)o1 | 19.3 | 5.6% | -6.5% | 7.08µM* | -7.5% | 14.4
COc1ccc(C2=NOC(CN3C(=O)c4ccccc4S3(=O)=O)C2)cc1 (stereo not given) | -23.1 | 8.9% | u | 25.1µM* | -5.5% | -2.5
N#Cc1cccc(-c2nccc(NCc3cccs3)n2)c1 | x | u | -6.1% | x | x | x
SMILES | PNC inhibitor | Lamin A splicing | ALDH1A1 inh | HPGD block | KinaseGlo FLuc | IMPase inh
N[C@H](CS)C(=O)O | x | x | -10.5% | x | x | x
CN(C)c1ccc(/C=N/NC(=O)c2ccco2)cc1 | u | 0.3% | u | -8.4% | u | 17.2
CC(C)CC(=O)Nc1ccc2nc(SCC(=O)N3CCCC3)sc2c1 | x | 8.6%[46 µM] | x | x | x | x
Cc1cc(/C=N\NC(=O)c2cccs2)c(C)n1-c1ccc2ncccc2c1 | u | u | 20µM* | u | -11.2% | 24.8
c1cn2cc(-c3ccc4c(c3)OCO4)nc2s1 | 28.8 | 9.4% | 8.91µM* | 31.6µM* | -26.3% | 2.4
Cc1ccc(/C=C/C(=O)Nc2cccnc2)o1 | u | 0.9% | 10µM* | 22.4µM* | -2.0% | x
Cc1ccc(NC(=O)C2(c3cccs3)CCOCC2)cc1Cl | x | 0.4%[46 µM] | x | x | x | x
CC(C)NC(=O)CN1C(=O)CCn2nc(-c3cn(C)c4ccccc34)cc21 | x | -2.2%[46 µM] | x | x | x | x
O=C(c1cccs1)N(Cc1nc2sc3c(c2c(=O)[nH]1)CCCC3)C1CCCC1 | -92.2* | u | u | u | -6.5% | -5.9
CCOc1ccc(NC(=O)c2c(OC)cccc2OC)cc1 | x | x | -2.6% | x | 2.8% | x
CC(C)OC(=O)CSc1nnc(SCc2cccc3ccccc23)s1 | 24.9 | 8.0% | u | -13.5% | 0.2% | 6.1
CCOC(=O)c1c(C)[nH]c(CCC(=O)NCc2ccccc2C)c1C | x | -7.3%[46 µM] | x | x | x | x
Cc1cnc(CNc2ncncc2-c2ccccc2C(F)(F)F)cn1 | x | -4.3% | u | u | -1.1% | x
COc1ccc(Cl)cc1NC(=O)c1cc(-c2ccccc2O)n[nH]1 | 32.6 | u | -13.3% | 1.41µM* | -1.3% | x
COc1cc([N+](=O)[O-])ccc1NC(=O)C[n+]1cccc(C(C)=O)c1 | x | x | u | x | -6.9% | x
